Measurements: PubChem BioAssay AID602143 (Vanderbilt Specialized Chemistry Center, 2011)
A number with no mark means an inactive call. Activity calls are given as the source filed them. Rule as the data show it: active = remaining activity below about 50%; inactive = the rest.

molecular target: Phospholipase D2 (Homo sapiens) (UniProt O14939); assay: cellular phospholipase D2 activity inhibition – cell-based, HEK293, single concentration (AID 602143); conditions: HEK293 cellular PLD2 activity, percent of control; active compounds read low;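 also: tested at 200 nM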
Sequence (O14939 whole entry, looked up): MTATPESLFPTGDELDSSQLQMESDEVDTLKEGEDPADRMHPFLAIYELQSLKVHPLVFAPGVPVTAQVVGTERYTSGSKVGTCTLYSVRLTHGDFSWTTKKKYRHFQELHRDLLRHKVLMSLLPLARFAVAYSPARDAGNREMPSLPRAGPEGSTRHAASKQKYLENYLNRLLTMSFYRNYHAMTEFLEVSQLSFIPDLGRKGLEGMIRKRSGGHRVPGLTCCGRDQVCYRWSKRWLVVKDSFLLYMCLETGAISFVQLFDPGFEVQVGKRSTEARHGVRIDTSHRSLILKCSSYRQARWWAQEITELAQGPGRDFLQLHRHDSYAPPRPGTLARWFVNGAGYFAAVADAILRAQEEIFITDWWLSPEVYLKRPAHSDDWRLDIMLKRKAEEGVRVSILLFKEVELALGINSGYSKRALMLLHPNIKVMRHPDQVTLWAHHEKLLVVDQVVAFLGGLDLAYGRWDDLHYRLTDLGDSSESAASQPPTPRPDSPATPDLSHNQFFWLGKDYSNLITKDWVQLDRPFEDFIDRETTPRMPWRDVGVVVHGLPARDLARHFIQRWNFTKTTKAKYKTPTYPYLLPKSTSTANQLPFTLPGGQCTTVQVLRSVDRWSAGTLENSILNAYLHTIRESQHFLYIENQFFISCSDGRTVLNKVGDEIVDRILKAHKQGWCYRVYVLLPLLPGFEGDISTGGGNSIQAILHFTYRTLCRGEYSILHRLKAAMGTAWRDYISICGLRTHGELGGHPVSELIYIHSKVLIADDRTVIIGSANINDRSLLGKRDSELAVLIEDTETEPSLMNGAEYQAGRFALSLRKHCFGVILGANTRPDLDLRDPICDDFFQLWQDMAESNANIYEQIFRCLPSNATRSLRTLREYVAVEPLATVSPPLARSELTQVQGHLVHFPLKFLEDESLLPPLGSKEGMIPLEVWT
Sequence (O14939 whole entry, looked up): as above

Compound	remaining activity
COc1ccc(S(=O)(=O)NCCN2CCC(n3c(=O)[nH]c4ccccc43)CC2)cc1OC	77.1%
O=C(NCCN1CCC(n2c(=O)[nH]c3ccc(F)cc32)CC1)c1cccc2c1C(=O)c1ccccc1-2	0% (active)
CC(C)[C@@H](CN1CCC(n2c(=O)[nH]c3ccccc32)CC1)NC(=O)[C@@H]1C[C@H]1c1ccccc1	74%
O=C(NCCN1CCC(n2c(=O)[nH]c3ccccc32)CC1)c1ccc2c(c1)CCCC2	96.1%
O=C(NCCN1CCC(n2c(=O)[nH]c3ccccc32)CC1)c1ccccc1-c1ccccc1	83.4%
O=C(NCCN1CCC(C(=O)NCCc2ccccn2)CC1)c1ccc2ccccc2c1	100%
O=C(NCCN1CCN(c2ncccn2)CC1)c1ccc2ccccc2c1	90.4%
C[C@@H](CN1CCC(n2c(=O)[nH]c3cc(-c4ccc(F)c(F)c4)ccc32)CC1)NC(=O)[C@H]1C[C@@H]1c1ccccc1	80.4%
C[C@H](CN1CCC2(CC1)CNCc1ccccc12)NC(=O)c1ccc2ccccc2c1	110%
O=c1[nH]c2ccccc2n1C1CCN(CCNS(=O)(=O)c2ccc([N+](=O)[O-])cc2)CC1	80.3%
O=C(NCCN1CCC(n2c(=O)[nH]c3ccccc32)CC1)c1cc2ccccc2c2c1ccc1ccccc12	76.6%
O=c1[nH]c2ccccc2n1C1CCN(CCNS(=O)(=O)c2ccccc2[N+](=O)[O-])CC1	108%
C[C@@H](CN1CCC(c2nc3ccccc3[nH]2)CC1)NC(=O)c1ccc2ccccc2c1	86.5%
